# Legend:
# Assay in all cases: SPOT peptide array binding signal intensity (averaged, normalized) (arbitrary units (background-subtracted, floor 0; scale differs between SH3 domains)); higher = stronger binding of the SH3 domain to the peptide
# [1] = target: AgAbp1
# How it was run: (§1)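 To measure binding, SH3 domains from four yeast species were fused to GST, expressed in E. coli BL21(DE3) and purified on glutathione Sepharose. Each domain was incubated at 10 μg/ml overnight at 4°C on cellulose membranes with synthetic 15-mer peptides whose cysteines were replaced by serines. Anti-GST antibody, an HRP anti-mouse secondary and luminol were used for detection, and images were quantified with Genespotter. Reported binding signal is normalized, background-subtracted spot intensity averaged over replicates, in arbitrary units that differ between domains.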
# [2] = target: AgBbc1
# How it was run: as §1
# [3] = target: AgBem1-D1
# How it was run: as §1
# [4] = target: AgBzz1-D1
# How it was run: as §1
# [5] = target: AgBzz1-D2
# How it was run: as §1
# [6] = target: AgCyk3
# How it was run: as §1
# [7] = target: AgFus1
# How it was run: as §1
# [8] = target: AgHof1
# How it was run: as §1
# [9] = target: AgHse1
# How it was run: as §1
# [10] = target: AgLsb1
# How it was run: as §1
# [11] = target: AgLsb4
# How it was run: as §1
# [12] = target: AgMyo5
# How it was run: as §1
# [13] = target: AgNbp2
# How it was run: as §1
# [14] = target: AgRvs167
# How it was run: as §1
# [15] = target: AgSho1
# How it was run: as §1
# [16] = target: AgSla1-D1-D2
# How it was run: as §1
# [17] = target: AgSla1-D3
# How it was run: as §1
# [18] = target: CaAbp1-D1
# How it was run: as §1
# [19] = target: CaAbp1-D2
# How it was run: as §1
# [20] = target: CaBbc1
# How it was run: as §1
# [21] = target: CaBem1-D1
# How it was run: as §1
# [22] = target: CaBzz1-D1
# How it was run: as §1
# [23] = target: CaBzz1-D2
# How it was run: as §1
# [24] = target: CaCyk3
# How it was run: as §1
# [25] = target: CaFus1
# How it was run: as §1
# [26] = target: CaHof1
# How it was run: as §1
# [27] = target: CaHse1
# How it was run: as §1
# [28] = target: CaLsb1
# How it was run: as §1
# [29] = target: CaLsb4
# How it was run: as §1
# [30] = target: CaMyo5
# How it was run: as §1
# [31] = target: CaNbp2
# How it was run: as §1
# [32] = target: CaRvs167
# How it was run: as §1
# [33] = target: CaRvs167-3
# How it was run: as §1
# [34] = target: CaSho1
# How it was run: as §1
# [35] = target: CaSla1-D1-D2
# How it was run: as §1
# [36] = target: CaSla1-D3
# How it was run: as §1
# [37] = target: ScAbp1
# How it was run: as §1
# [38] = target: ScBbc1
# How it was run: as §1
# [39] = target: ScBem1-D1
# How it was run: as §1
# [40] = target: ScBzz1-D1
# How it was run: as §1
# [41] = target: ScBzz1-D2
# How it was run: as §1
# [42] = target: ScCyk3
# How it was run: as §1
# [43] = target: ScFus1
# How it was run: as §1
# [44] = target: ScHof1
# How it was run: as §1
# [45] = target: ScHse1
# How it was run: as §1
# [46] = target: ScLsb1
# How it was run: as §1
# [47] = target: ScLsb2
# How it was run: as §1
# [48] = target: ScLsb3
# How it was run: as §1
# [49] = target: ScLsb4
# How it was run: as §1
# [50] = target: ScMyo3
# How it was run: as §1
# [51] = target: ScMyo5
# How it was run: as §1
# [52] = target: ScNbp2
# How it was run: as §1
# [53] = target: ScPex13
# How it was run: as §1
# [54] = target: ScRvs167
# How it was run: as §1
# [55] = target: ScSho1
# How it was run: as §1
# [56] = target: ScSla1-D1-D2
# How it was run: as §1
# [57] = target: ScSla1-D3
# How it was run: as §1
# [58] = target: SpAbp1-D1
# How it was run: as §1
# [59] = target: SpBbc1
# How it was run: as §1
# [60] = target: SpBzz1-D1
# How it was run: as §1
binder,measurement,setting,value
QGYPRQPQRPQRYHP,SPOT peptide array binding signal intensity,[1],15.5
same,SPOT peptide array binding signal intensity,[2],187
same,SPOT peptide array binding signal intensity,[3],≤ 0
same,SPOT peptide array binding signal intensity,[4],8
same,SPOT peptide array binding signal intensity,[5],22.5
same,SPOT peptide array binding signal intensity,[6],≤ 0
same,SPOT peptide array binding signal intensity,[7],≤ 0
same,SPOT peptide array binding signal intensity,[8],0.5
same,SPOT peptide array binding signal intensity,[9],17.5
same,SPOT peptide array binding signal intensity,[10],≤ 0
same,SPOT peptide array binding signal intensity,[11],47
same,SPOT peptide array binding signal intensity,[12],≤ 0
same,SPOT peptide array binding signal intensity,[13],≤ 0
same,SPOT peptide array binding signal intensity,[14],0.333
same,SPOT peptide array binding signal intensity,[15],≤ 0
same,SPOT peptide array binding signal intensity,[16],2
same,SPOT peptide array binding signal intensity,[17],≤ 0
same,SPOT peptide array binding signal intensity,[18],25.5
same,SPOT peptide array binding signal intensity,[19],11
same,SPOT peptide array binding signal intensity,[20],329
same,SPOT peptide array binding signal intensity,[21],15
same,SPOT peptide array binding signal intensity,[22],144
same,SPOT peptide array binding signal intensity,[23],32.5
same,SPOT peptide array binding signal intensity,[24],13
same,SPOT peptide array binding signal intensity,[25],≤ 0
same,SPOT peptide array binding signal intensity,[26],≤ 0
same,SPOT peptide array binding signal intensity,[27],≤ 0
same,SPOT peptide array binding signal intensity,[28],≤ 0
same,SPOT peptide array binding signal intensity,[29],1180
same,SPOT peptide array binding signal intensity,[30],≤ 0
same,SPOT peptide array binding signal intensity,[31],≤ 0
same,SPOT peptide array binding signal intensity,[32],2.5
same,SPOT peptide array binding signal intensity,[33],≤ 0
same,SPOT peptide array binding signal intensity,[34],12.5
same,SPOT peptide array binding signal intensity,[35],≤ 0
same,SPOT peptide array binding signal intensity,[36],≤ 0
same,SPOT peptide array binding signal intensity,[37],10
same,SPOT peptide array binding signal intensity,[38],40.2
same,SPOT peptide array binding signal intensity,[39],2.5
same,SPOT peptide array binding signal intensity,[40],≤ 0
same,SPOT peptide array binding signal intensity,[41],11
same,SPOT peptide array binding signal intensity,[42],≤ 0
same,SPOT peptide array binding signal intensity,[43],≤ 0
same,SPOT peptide array binding signal intensity,[44],0.75
same,SPOT peptide array binding signal intensity,[45],≤ 0
same,SPOT peptide array binding signal intensity,[46],9.5
same,SPOT peptide array binding signal intensity,[47],≤ 0
same,SPOT peptide array binding signal intensity,[48],1040
same,SPOT peptide array binding signal intensity,[49],25
same,SPOT peptide array binding signal intensity,[50],≤ 0
same,SPOT peptide array binding signal intensity,[51],≤ 0
same,SPOT peptide array binding signal intensity,[52],3.5
same,SPOT peptide array binding signal intensity,[53],29.5
same,SPOT peptide array binding signal intensity,[54],≤ 0
same,SPOT peptide array binding signal intensity,[55],16
same,SPOT peptide array binding signal intensity,[56],12
same,SPOT peptide array binding signal intensity,[57],≤ 0
same,SPOT peptide array binding signal intensity,[58],≤ 0
same,SPOT peptide array binding signal intensity,[59],3.5
same,SPOT peptide array binding signal intensity,[60],226

# Source: the supplement of paper PMC4466140
